Holding throughout (test): NCI-60 one-dose screen, 48 h (100 = growth as untreated, 0 = no growth, -100 = all killed)
Common to all, as to conditions: 10 µM

The subject of assay [1] is RPMI-8226 leukemia.
Assay [2] deals with OVCAR-8 ovarian.
Assay [3] deals with OVCAR-5 ovarian.
Assay [4] deals with OVCAR-4 ovarian.
Assay [5] has as its system SK-OV-3 ovarian.
The subject of assay [6] is IGROV1 ovarian.
Assay [7] concerns OVCAR-3 ovarian.
The subject of assay [8] is HS 578T breast.
For assay [9], the system named is NCI/ADR-RES ovarian.

This is part of a sample that, as a whole, favours compounds with a hit. Of some 83,000 tested, about 20% had one in any assay.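 Negative percent growth values reflect cell death: -40 means 40% of the cells present at the start died, and -100 means all died.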 Values without a mark were called inactive. Active and inactive are the calls of the source. The calls were made as follows: active = growth percent below 10; inactive = the rest.

For the molecule `Oc1ccc(O)cc1`, the growth is 67.6% in assay [1]; 94.6% in [2]; 123% in [3]; 105% in [4]; 114% in assay [5]; 108% in assay [6]. For the same molecule, the growth in assay [7] was 109%; in assay [8], 104%; in [9], 92.4%.
As to `Cc1ccc(C)n1-c1ccsc1C(=O)NNC(=O)C(Cl)Cl`, the growth in [1] is 107%; in assay [2], 106%; in [3], 112%; in assay [4], 96.9%; in [5] it was 95.7%; in assay [6], 108%. The growth in assay [7] is 107%; in assay [8], 100%; in assay [9] it was 102%.
Regarding `CC(CN1CCCCC1)NC(=O)c1scnc1-c1ccccc1` (centres undefined), the growth is 101% in assay [1]; 100% in [2]; 118% in assay [3]; 108% in assay [4]; 103% in [5]; 105% in [6]. The growth in assay [7] is 112%; in assay [8], 195%; in [9] it was 99.4%.
For the molecule `CCOC(=O)c1cc(/C=C/c2cccc(Cl)c2)on1`, the growth was 4.16% (active) in assay [1]; 99.5% in [2]; 101% in assay [3]; 83.7% in assay [4]; 111% in [5]; 93.9% in assay [6]. Moreover, the growth in [7] is 99.1%; in [8], 76.4%; in [9], 91%.
`COc1cccc(COC(=O)Nc2ccccc2)c1OC`: the growth was 90.1% in assay [1]; 96.9% in assay [2]; 105% in assay [3]; 117% in assay [4]; 111% in [5]; 101% in assay [6]. Further, the growth in [7] was 111%; in [8], 115%; in assay [9], 105%.
As for `O=C(OCC(O)C1OC(c2ccccc2)OC(COC(=O)c2ccccc2)C1O)c1ccccc1` (centres undefined), the growth in assay [2] is 103%; in assay [3] it was 105%; in assay [4], 93.2%; in [5], 108%; in assay [6] it was 103%; in assay [7] it was 118%. The growth in assay [8] was 116%.
Take `COc1cccc(Sc2ccc([N+](=O)[O-])c3no[n+]([O-])c23)c1`: the growth in assay [1] was 6.99% (active); in [2] it was 53%; in assay [3], 60.2%; in assay [4], 67.5%; in [5] it was 77.9%; in assay [7] it was -61.9% (active). Besides, in [9], the growth is 42.5%.
Consider `CC1=CC(=O)c2ccccc2C1=O`, for which the growth in assay [3] is 105%; in assay [4], 112%; in assay [5] it was 108%; in assay [6] it was 112%; in assay [7] it was 113%; in assay [8] it was 103%.
On to `NCC(=O)CCC(=O)O`, for which the growth in [1] was 118%; in [2] it was 104%; in assay [3], 120%; in assay [4], 98%; in assay [5], 99.8%; in assay [6] it was 112%. Moreover, the values for the growth in assay [7] and in assay [9] were 111% and 107%, respectively.
As to `O=[N+]([O-])c1ccc(-c2noc(-c3cccs3)n2)cc1`, the growth in assay [1] is 96.5%; in assay [3] it was 98.5%; in assay [4], 71.6%; in [5], 95.2%; in assay [6], 96%; in assay [7] it was 106%. In addition, the growth in assay [8] is 60.3%.
With `CSc1[nH]c(=O)ncc1F`, the growth is 106% in assay [1]; 102% in assay [3]; 102% in assay [4]; 119% in [5]; 110% in assay [6]; 107% in assay [7]. The growth is 103% in [8] and 99.3% in [9].
Take `CC(C(=O)O)(C1CCCCC1)C1(O)CCCCC1` (centres undefined): the growth in assay [2] is 104%; in assay [3], 109%; in [4] it was 108%; in assay [5] it was 101%; in assay [6], 101%; in assay [7] it was 107%. The results for the growth in [8] and in assay [9] were 119% and 106%, respectively.
On to `Cc1cc(N)c(S(=O)(=O)O)c(N)c1`, for which the growth in assay [1] is 95.6%; in assay [2], 109%; in [4], 103%; in [5], 100%; in assay [6], 130%; in assay [7], 112%.
For the molecule `Nc1ccccc1SC(CC(=O)c1ccccc1)c1c(Cl)cccc1Cl` (centres undefined), the growth in assay [2] is 68.7%; in assay [3], 89.6%; in assay [4], 66%; in assay [5], 73.3%; in assay [6], 62.7%; in [7], 46.5%. For the same molecule, the growth was 84.9% in assay [8] and 69.2% in assay [9].
As for `Cc1ccc(C)n1-c1ccsc1C(=O)NNC(=O)CCl`, the growth is 84.4% in assay [1]; 106% in [2]; 111% in assay [3]; 93.5% in assay [4]; 95.2% in assay [5]; 103% in assay [6]. Moreover, the values for the growth in [7] and in assay [9] were 93.2% and 98.5%, respectively.
In the case of `CN(C)c1ccc2oc(=O)c3ccccc3c2c1`, the growth was 74.1% in [1]; 104% in assay [2]; 91.9% in assay [3]; 69.2% in assay [4]; 101% in assay [5]; 95.3% in [6]. Further, the growth was 103% in assay [7] and 94.9% in assay [9].
For `CCCNC(=O)c1ccc(S(N)(=O)=O)cc1`, the growth in [1] is 96.9%; in assay [2], 122%; in assay [3] it was 89.7%; in assay [4] it was 84.3%; in assay [5] it was 105%; in assay [6], 135%. The growth was 113% in [7] and 99.5% in assay [9].
`OC1CCCc2ccccc21` (centres undefined): the growth in assay [1] is 104%; in [3] it was 100%; in assay [4] it was 99.2%; in assay [5] it was 98.7%; in assay [6] it was 97%; in [7] it was 110%. Also, the growth in assay [8] is 96.8%; in [9], 108%.
On to `Nc1ccc(NC(=O)c2cccc(N)c2)cc1`, for which the growth in [1] is 94.5%; in assay [3] it was 101%; in [4] it was 104%; in assay [5] it was 103%; in [7], 107%; in assay [8], 97.1%. Moreover, the growth in [9] was 111%.
Regarding `CC(=O)Nc1cccc(Cl)c1C`, the growth in [2] was 96.5%; in assay [3], 103%; in assay [4], 109%; in assay [5], 101%; in [6], 102%; in assay [7] it was 102%. Further, the values for the growth in assay [8] and in assay [9] were 92.9% and 104%, respectively.
Take `O=C(Nc1ccccc1)OCCc1ccccc1`: the growth in assay [2] is 103%; in [3], 92.7%; in [4] it was 91.4%; in assay [5], 110%; in assay [6] it was 103%; in assay [7] it was 118%. Moreover, the growth in assay [8] is 120%.
As to `CCc1nn(Cc2ccccc2)c2nc(C)c(CCc3ccccc3)c(Cl)c12`, the growth was 72% in assay [1]; 95.1% in [3]; 86.2% in assay [4]; 97.1% in [5]; 109% in [7]; 92.2% in assay [8]. Further, in assay [9], the growth is 92%.
`CC(=O)C1CCCCC1`: the growth in [1] was 96.4%; in assay [2] it was 95%; in assay [3], 107%; in assay [5], 103%; in assay [6] it was 106%; in assay [7], 110%. Moreover, the growth in assay [8] is 104%; in assay [9], 107%.
